This is an account of results in PubChem BioAssay (EPA / NIEHS).

The structures appear in SMILES notation. Activity calls are given as the source filed them. Rule for the calls: active = hit-call score of the fitted dose curve at least 0.9, where 1 is the maximum; inactive = score below 0.9.

Assay [1] can be described thus: CEETOX_H295R_PROG: CeeTox H295R High-throughput Steroidogenesis Assay for Progesterone (PROG) (AID 2283442).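 For AC50: human H295R adrenal cells primed with 10 µM forskolin before dosing.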 Particulars: actives raise or lower the signal. A digest of the protocol:
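Progesterone secreted by human H295R cells was measured by LC-MS/MS following 48 h chemical exposure at 0.1% DMSO, preceded by 48 h forskolin (10 uM) stimulation. Same-well MTT viability; cytotoxic concentrations diluted 10- or 100-fold and retested.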

Read-out in assay [2]: Fatty acid synthase (Homo sapiens) (UniProt P49327)
Description: LTEA_HepaRG_FASN: Life Technologies and Expression Analysis (LTEA) Assay for Fatty Acid Synthase (FASN) using HepaRG (AID 2283448). Conditions: mRNA level, 48 h; actives raise or lower the signal. The procedure, abridged: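 Transcript-level assay: HepaRG liver cells are treated for 48 h across an eight-point range topping at 100 uM, and FASN mRNA, normalized to three housekeeping genes, is compared with DMSO controls in both directions.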

Read-out in assay [3]: Cyclin D2 (CCND2), CCND2 (gene 894)
In words: LTEA_HepaRG_CCND2: Life Technologies and Expression Analysis (LTEA) Assay for Cyclin D2 (CCND2) using HepaRG (AID 2283449).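 Note: CCND2 transcript measured by TaqMan qRT-PCR and normalised to three housekeeping genes.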 Conditions: mRNA level, 48 h; actives raise or lower the signal. The procedure, abridged:
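Differentiated human HepaRG cells were exposed for 48 h in serum-free induction medium to eight half-log concentrations topping at 100 uM (0.5% DMSO vehicle). CCND2 mRNA was quantified by TaqMan qRT-PCR, normalised to ACTB, GAPDH and POLR2A, and fitted bidirectionally against DMSO.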

Read-out in assay [4]: Cyclin Dependent Kinase Inhibitor 1A (CDKN1A), CDKN1A (gene 1026)
In words: LTEA_HepaRG_CDKN1A: Life Technologies and Expression Analysis (LTEA) Assay for Cyclin Dependent Kinase Inhibitor 1A (CDKN1A) using HepaRG (AID 2283450). Conditions: mRNA level, 48 h; actives raise or lower the signal. The procedure, abridged: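 Expression quantified by Fluidigm qRT-PCR with ACTB, GAPDH and POLR2A normalization, fitted bidirectionally against 0.5% DMSO. Cells: HepaRG, plated 48 h then treated 48 h in serum-free induction medium, top concentration 100 uM with half-log dilutions.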

Read-out in assay [5]: Cyclin D1 (CCND1), CCND1 (gene 595)
In words: LTEA_HepaRG_CCND1: Life Technologies and Expression Analysis (LTEA) Assay for Cyclin D1 (CCND1) using HepaRG (AID 2283451). Particulars: mRNA level, 48 h; actives raise or lower the signal. The procedure, abridged: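 Expression of CCND1 was quantified by qRT-PCR on Fluidigm arrays using ACTB, GAPDH and POLR2A as reference genes. HepaRG cultures, plated 48 h beforehand, were dosed for 48 h at up to 100 uM (half-log, 8 points) in 0.5% DMSO.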

Read-out in assay [6]: catalase (CAT), CAT (gene 847)
In words: LTEA_HepaRG_CAT: Life Technologies and Expression Analysis (LTEA) Assay for catalase (CAT) using HepaRG (AID 2283452). Conditions: mRNA level, 48 h; actives raise or lower the signal. The procedure, abridged: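 Differentiated HepaRG cells in serum-free induction medium were dosed 48 h in duplicate, eight half-log concentrations from 100 uM in 0.5% DMSO. Transcript measured by TaqMan qRT-PCR, normalised to ACTB/GAPDH/POLR2A, fitted bidirectionally against DMSO.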

Read-out in assay [7]: flavin-containing dimethylaniline monooxygenases 3 (FMO3), FMO3 (gene 2328)
Description: LTEA_HepaRG_FMO3: Life Technologies and Expression Analysis (LTEA) Assay for flavin-containing dimethylaniline monooxygenases 3 (FMO3) using HepaRG (AID 2283453). Particulars: mRNA level, 48 h; actives raise or lower the signal. The procedure, abridged: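 HepaRG, 48 h exposure, 8-pt half-log series from 100 uM, 0.5% DMSO vehicle, duplicates; FMO3 transcript by Fluidigm TaqMan qRT-PCR, housekeeping-normalized; gain/loss fit vs DMSO.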

Read-out in assay [8]: Cytochrome P450 (CYP1A1), CYP1A1 (gene 1543)
In words: LTEA_HepaRG_CYP1A1: Life Technologies and Expression Analysis (LTEA) Assay for Cytochrome P450 (CYP1A1) using HepaRG (AID 2283454). Conditions: mRNA level, 48 h; actives raise or lower the signal. The procedure, abridged:
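CYP1A1 transcript levels measured by Fluidigm qRT-PCR against three housekeeping genes, 48 h after chemical dosing of human HepaRG cells (highest concentration 100 uM, half-log steps, 0.5% DMSO vehicle). Gain or loss of signal fitted relative to DMSO.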

Read-out in assay [9]: CFLAR gene, CFLAR (gene 8837)
In words: LTEA_HepaRG_CFLAR: Life Technologies and Expression Analysis (LTEA) Assay for CFLAR gene using HepaRG (AID 2283455). Conditions: mRNA level, 48 h; actives raise or lower the signal. A digest of the protocol:
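HepaRG cells were plated for 48 h, switched to serum-free induction medium, then exposed in duplicate for 48 h to 8 concentrations (top 100 uM, half-log steps, 0.5% DMSO). CFLAR mRNA was measured by qRT-PCR, normalized to ACTB, GAPDH and POLR2A.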

Read-out in assay [10]: Tumor necrosis factor receptor superfamily member 6 (Homo sapiens) (UniProt P25445)
Description: LTEA_HepaRG_FAS: Life Technologies and Expression Analysis (LTEA) Assay for Fas cell surface death receptor (FAS) using HepaRG (AID 2283447). Conditions: mRNA level, 48 h; actives raise or lower the signal. A digest of the protocol:
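Differentiated human HepaRG cells, pre-cultured 48 h, were exposed in duplicate for 48 h to 8-point half-log concentrations (top 100 uM, 0.5% DMSO) in serum-free induction medium; FAS mRNA measured by qRT-PCR, normalized to ACTB/GAPDH/POLR2A, bidirectional fit versus DMSO.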

Chain of Fatty acid synthase (Homo sapiens) (P49327 whole entry, looked up): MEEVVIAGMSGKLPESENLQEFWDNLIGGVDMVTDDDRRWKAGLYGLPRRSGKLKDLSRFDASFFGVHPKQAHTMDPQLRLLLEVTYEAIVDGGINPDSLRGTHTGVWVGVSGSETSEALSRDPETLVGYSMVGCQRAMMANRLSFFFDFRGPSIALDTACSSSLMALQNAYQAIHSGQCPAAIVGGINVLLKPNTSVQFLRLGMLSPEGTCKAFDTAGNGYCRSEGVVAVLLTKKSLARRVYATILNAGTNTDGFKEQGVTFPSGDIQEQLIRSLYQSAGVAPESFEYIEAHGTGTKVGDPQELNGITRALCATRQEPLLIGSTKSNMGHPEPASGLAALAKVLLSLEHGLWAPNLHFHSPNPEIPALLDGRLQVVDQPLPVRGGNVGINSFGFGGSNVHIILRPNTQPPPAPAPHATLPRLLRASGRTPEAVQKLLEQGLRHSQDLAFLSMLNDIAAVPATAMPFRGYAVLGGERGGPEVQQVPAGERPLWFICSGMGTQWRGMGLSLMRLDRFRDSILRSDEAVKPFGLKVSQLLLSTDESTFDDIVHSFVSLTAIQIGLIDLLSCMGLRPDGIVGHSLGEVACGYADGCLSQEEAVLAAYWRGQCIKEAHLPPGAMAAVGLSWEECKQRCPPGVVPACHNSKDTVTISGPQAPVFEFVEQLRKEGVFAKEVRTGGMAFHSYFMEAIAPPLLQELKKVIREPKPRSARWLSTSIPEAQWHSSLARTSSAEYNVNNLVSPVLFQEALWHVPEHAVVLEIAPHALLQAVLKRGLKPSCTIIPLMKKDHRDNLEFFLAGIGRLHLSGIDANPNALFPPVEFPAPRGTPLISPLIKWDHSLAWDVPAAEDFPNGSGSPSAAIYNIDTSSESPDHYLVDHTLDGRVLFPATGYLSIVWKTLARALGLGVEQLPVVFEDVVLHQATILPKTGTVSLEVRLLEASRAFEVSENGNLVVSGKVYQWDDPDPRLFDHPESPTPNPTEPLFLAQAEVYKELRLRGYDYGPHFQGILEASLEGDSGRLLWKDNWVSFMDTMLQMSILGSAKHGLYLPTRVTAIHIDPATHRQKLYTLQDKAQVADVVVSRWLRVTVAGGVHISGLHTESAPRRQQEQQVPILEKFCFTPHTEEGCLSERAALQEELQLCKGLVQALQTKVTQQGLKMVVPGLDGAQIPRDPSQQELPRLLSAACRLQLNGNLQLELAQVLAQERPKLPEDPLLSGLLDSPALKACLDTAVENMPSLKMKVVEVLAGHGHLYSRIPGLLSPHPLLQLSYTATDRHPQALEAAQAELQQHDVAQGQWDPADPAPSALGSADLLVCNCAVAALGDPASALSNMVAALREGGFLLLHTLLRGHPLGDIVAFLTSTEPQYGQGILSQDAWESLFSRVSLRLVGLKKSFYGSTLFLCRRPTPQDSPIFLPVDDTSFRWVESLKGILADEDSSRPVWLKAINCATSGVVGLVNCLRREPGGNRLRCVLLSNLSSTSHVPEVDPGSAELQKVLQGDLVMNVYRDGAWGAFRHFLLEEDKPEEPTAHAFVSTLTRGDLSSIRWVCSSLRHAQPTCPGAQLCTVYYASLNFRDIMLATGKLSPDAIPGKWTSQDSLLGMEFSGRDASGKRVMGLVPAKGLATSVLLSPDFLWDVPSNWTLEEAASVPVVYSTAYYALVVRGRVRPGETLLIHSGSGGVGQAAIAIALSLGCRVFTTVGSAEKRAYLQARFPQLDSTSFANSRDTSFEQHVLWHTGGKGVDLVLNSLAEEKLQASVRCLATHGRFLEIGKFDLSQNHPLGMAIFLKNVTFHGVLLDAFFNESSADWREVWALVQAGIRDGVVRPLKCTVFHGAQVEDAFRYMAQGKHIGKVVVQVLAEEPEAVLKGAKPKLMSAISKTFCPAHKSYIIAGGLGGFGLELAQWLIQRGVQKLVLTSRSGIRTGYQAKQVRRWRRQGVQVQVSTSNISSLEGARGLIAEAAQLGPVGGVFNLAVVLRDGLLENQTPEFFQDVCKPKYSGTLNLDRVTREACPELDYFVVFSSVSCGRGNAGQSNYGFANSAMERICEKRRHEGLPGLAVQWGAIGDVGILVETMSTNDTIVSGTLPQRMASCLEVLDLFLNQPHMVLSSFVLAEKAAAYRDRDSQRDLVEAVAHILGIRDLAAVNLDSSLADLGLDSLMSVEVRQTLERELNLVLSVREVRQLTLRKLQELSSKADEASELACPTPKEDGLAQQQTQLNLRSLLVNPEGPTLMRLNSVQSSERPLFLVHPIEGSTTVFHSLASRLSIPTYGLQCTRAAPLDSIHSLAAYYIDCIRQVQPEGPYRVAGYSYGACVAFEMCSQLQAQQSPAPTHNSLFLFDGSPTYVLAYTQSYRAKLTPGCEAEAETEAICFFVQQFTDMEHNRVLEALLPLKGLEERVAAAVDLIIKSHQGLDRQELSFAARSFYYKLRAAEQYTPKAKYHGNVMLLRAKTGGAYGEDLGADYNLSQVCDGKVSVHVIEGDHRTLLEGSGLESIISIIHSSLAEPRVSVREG

As to `Cc1cc(C)cc(C)c1`, the call in assay [1], in [2], in [3], in assay [4], in assay [5] and in assay [6] was inactive. The result in assay [7], in assay [8] and in [9] was inactive.
For orientation: AC50 means the concentration giving half of the maximal activity seen. For the compound `CC(C)=CC1C(C(=O)OCc2cccc(Oc3ccccc3)c2)C1(C)C` (configuration not stated), in assay [1], the half-maximal activity concentration (AC50) was 25.8 µM (active).
The same measure, in the same setting: to `COc1ccc(N)cc1` belongs 16.4 µM (active).
On the same count and under the same terms, to `Oc1cccc(-c2ccccc2)c1` belongs 10 µM (active).
Consider `CC(C)(COCC1CO1)COCC1CO1` (configuration not stated), for which the compound was called inactive in [1].
On the same count and under the same terms, in the case of `O=[N+]([O-])c1ccc(Nc2ccccc2)cc1` it was “inactive”.
Turning to `C[C@]12CC[C@@H](O)C[C@@H]1CC[C@@H]1[C@@H]2CC[C@]2(C)C(=O)CC[C@@H]12`, the concentration at half-maximal activity (AC50) in assay [1] is 3.65 µM (active).
On to `COc1ccccc1N`, for which the call in assay [10], in [2], in assay [3], in [4], in [5] and in assay [6] was inactive. Also, the result in [7] and in assay [9] was inactive. In addition, in [8], the AC50 is 68.2 µM (active).
Regarding `Oc1cc(Cl)c(Cl)cc1Cl`, the outcome in assay [10], in [2], in assay [3], in assay [4], in [5] and in assay [6] was inactive. Moreover, the call in assay [7] and in assay [9] was inactive. The half-maximal activity concentration (AC50) in assay [8] was 80.5 µM (active).
Consider `Cc1cc(Cl)ccc1O`, for which, in [1], the outcome was inactive.
With `CCCCCCCCCCCCc1cccc(S(=O)(=O)O)c1`, the compound was classed as inactive in [10], in assay [2], in [4], in assay [6], in assay [7] and in [9]. The AC50 is 45 µM (active) in assay [5] and 51.6 µM (active) in [8].
For the compound `COC(=O)Nc1cccc(OC(=O)Nc2cccc(C)c2)c1`, in assay [1], the call was inactive.
Same read-out and setting: in the case of `Cc1ccccc1OP(=O)(Oc1ccccc1C)Oc1ccccc1C` it was “inactive”.
`Oc1c(Br)cc(Br)cc1Br`: the AC50 in assay [1] is 41.3 µM (active).
In the case of `N#Cc1cccnc1`, the result in assay [10], in assay [2], in assay [3], in [4], in assay [5] and in [6] was inactive. Moreover, the result in assay [7], in [8] and in assay [9] was inactive.
For the compound `CN(C)C(=S)S`, the compound was classed as inactive in assay [2], in assay [3], in assay [4], in assay [5], in assay [6] and in assay [7]. Also, in assay [9], the compound was called inactive. For the same compound, the half-maximal activity concentration (AC50) in assay [8] is 64.4 µM (active).
